# High-throughput results deposited in PubChem by The Scripps Research Institute Molecular Screening Center.
# Compounds with a hit are over-represented: about 4.6% of the library has one in this group of screens.
# DAX1 inh-1 = inhibits human nuclear receptor DAX1. inhibition, % at 6.75 µM. 340,000 compounds, 0.99% hits. P51843. AID 504766. HEK293 Gal4-DAX1 luciferase reporter, luminescence;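 active = inhibition above the mean over all tested compounds plus 3 SD, cut at about 4.2% in these data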;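 note: inhibition shows as a rise in luminescence from relieved DAX1 repression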
# hgDAF-12 ag = hgDAF-12 agonism, primary luciferase screen; HEK293 GAL4-hgDAF12 UAS-luciferase reporter, agonist luminescence; normalized to butyrate control; activation, % at 6.8 µM; 370,000 compounds, 1.8% hits; AID 687014;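 active = activation above a cutoff set at the mean of all screened compounds plus 3 SD, cut at about 10% in these data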
# Wee1 degr inh = human Wee1 degradation inhibition, primary screen. HeLa Luc-Wee1K328M stability, luciferase luminescence; 100% = proteasome inhibitor MG132 effect. 220,000 compounds, 1.2% hits. P30291. reporter increase, % at 5 µM;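 active = activation above the mean of all tested compounds plus 3 SD, set per screening run, cut at about 8.8% in these data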;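 note: cells exposed to compound for 20 h before luminescence read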
# hcDAF12 agonist = activates DAF-12 receptor from parasite H. contortus; HEK293 hcDAF-12 lit1-tk-luc reporter, luminescence; 0% DMSO, 100% Δ7-dafachronic acid; activation, % at 6.8 µM; 370,000 compounds, 1.4% hits; AID 652067;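 active = activation above the mean of all tested compounds plus 3 SD, cut at about 5.5% in these data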
# DAX1 inh-2 = blocks DAX1 repression of SF-1 activated StAR promoter; HEK293T StAR-luciferase reporter, SF-1/DAX-1 repression relief; inhibition, % at 6.8 µM; 370,000 compounds, 1.1% hits; AID 652010;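 active = inhibition above the mean over all tested compounds plus 3 SD, cut at about 3.6% in these data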;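 note: higher inhibition means more luminescence from relief of DAX-1 repression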
# ssDAF-12 act = activators of S. stercoralis DAF-12 nuclear receptor; HEK293 ssDAF-12/GRIP1 lit1-tk-luc reporter, luminescence; % of 3 µM dafachronic acid response; activation, % at 6.8 µM; 370,000 compounds, 1% hits; AID 652126;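 active = activation above the mean over all tested compounds plus 3 SD, cut at about 0.9% in these data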
# hgDAF12 conf = confirmation of H. glycines DAF-12 agonists | shares compounds with hgDAF-12 ag | activation, % at 6.8 µM | HEK293 GAL4-hgDAF12 luciferase reporter, agonist mode; percent of butyrate response | 3,300 compounds, 80% hits | AID 743050;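 active = mean activation over triplicate wells above the hit cutoff derived from the earlier primary screen, cut at about 11% in these data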
# LXRb DAF12 ctr = activates human LXR-beta, counter-screen for DAF-12 agonists; activation, % at 6.8 µM; shares compounds with hgDAF-12 ag; 3,300 tested, under 10 active; HEK293 Gal4-LXR luciferase reporter, 24 h;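 active = mean activation of the triplicate above a set limit carried over from the primary screen, none filed active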
# Target sequence (P55055 whole entry, looked up, the tested form may be a part): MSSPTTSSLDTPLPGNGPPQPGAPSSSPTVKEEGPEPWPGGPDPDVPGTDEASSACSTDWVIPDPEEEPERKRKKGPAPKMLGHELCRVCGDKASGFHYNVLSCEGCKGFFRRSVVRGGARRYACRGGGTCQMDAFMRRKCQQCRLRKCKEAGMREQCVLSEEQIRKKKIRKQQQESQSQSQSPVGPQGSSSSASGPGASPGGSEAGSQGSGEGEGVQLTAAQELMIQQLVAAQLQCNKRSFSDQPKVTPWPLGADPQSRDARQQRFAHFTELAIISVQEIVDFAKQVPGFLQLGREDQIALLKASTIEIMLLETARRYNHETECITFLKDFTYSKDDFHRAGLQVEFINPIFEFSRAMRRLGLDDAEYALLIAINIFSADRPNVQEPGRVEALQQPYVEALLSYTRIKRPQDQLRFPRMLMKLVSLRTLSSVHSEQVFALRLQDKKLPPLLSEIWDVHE
# A number is an active result; 0 = inactive; - = not tested or not shown.
SMILES,DAX1 inh-1,hgDAF-12 ag,Wee1 degr inh,hcDAF12 agonist,DAX1 inh-2,ssDAF-12 act,hgDAF12 conf,LXRb DAF12 ctr
Cc1cc(-c2nnc(CCC(=O)N(C)CCc3ccccc3)o2)no1,0,0,0,0,0,0,-,-
Cc1nc(NC(=O)/C=C/c2ccco2)sc1C,0,13,8.9,0,0,0,19,0
Cc1ccc(S(=O)(=O)N2CCN(CC(=O)NCC3(N4CCOCC4)CCCCC3)CC2)cc1,0,0,-,0,0,0,-,-
O=C(COC(=O)c1ccc(F)cc1)NCCc1ccc(F)cc1,0,0,0,0,0,0,-,-
CCN(CC)S(=O)(=O)c1cccc(-c2nc3n(n2)Cc2ccccc2-3)c1,0,0,0,0,0,0,-,-
O=C(Nc1ccc2c(c1)OCCO2)c1ccc(Cl)cc1,0,15.3,-,0,0,0,14.8,0
O=C(/C=C/c1ccc(Cl)c([N+](=O)[O-])c1)Nc1cccnc1,0,0,0,0,0,0,-,-
COc1ccc2cc(-c3ccn[nH]3)ccc2c1,0,14,-,0,0,0,15,0
Cc1ccc(C(=O)OCC(=O)Nc2cc(Cl)ccc2C#N)o1,0,0,-,0,0,0,-,-
Cc1ccc(Nc2nc(N)nc(CSc3ncccn3)n2)cc1,0,16,0,0,0,0,14,0
Cc1nc(N)sc1C(=O)N/N=C/c1ccccc1[N+](=O)[O-],-,13.9,0,0,0,0,0,0
CCCn1ncc2c(Nc3ccc(C)c(C)c3)ncnc21,0,13,-,6.5,0,0,0,0
O=C(O)C1=C(C(=O)Nc2ccc(F)c(Cl)c2)CCCC1,0,0,0,0,0,0,-,-
C[C@@H](C(=O)Nc1ccc2c(c1)OCCO2)n1nnc2ccccc2c1=O,0,13,-,0,0,0,14,0
COc1ccc(C(=O)Nc2ccccc2C(=O)Nc2cc(C)ccn2)cc1,0,0,-,0,0,0,-,-
O=C(N/N=C/C(Cl)=C/c1ccccc1)c1ccccn1,0,15.3,0,0,0,0,12.3,0
CN(C)CCNc1ncnc2c1ncn2[C@H]1CN(Cc2cccnc2)C[C@@H](CO)O1,-,24,-,0,0,0,0,0
Cc1ccc(-n2c(C)cc(/C=N/Nc3ccc([N+](=O)[O-])cn3)c2C)cc1,0,0,0,0,0,0,-,-
COc1ccc(/C=C/C2=NNC(=O)CC2)cc1,0,14,0,0,0,0,0,0
CC(C)COc1cccc(C(=O)Nc2ccc(S(=O)(=O)N3CCOCC3)cc2)c1,0,0,0,0,0,0,-,-
Cc1cccc(Cl)c1NC(=O)N1CCCN(c2nc3ccc(Cl)cc3s2)CC1,0,0,0,0,0,0,-,-
Cc1ccc(N=Nc2c(N)nn(-c3ccccc3)c2N)cc1,0,20,0,0,0,0.9,25,0
CCOc1ccc(-c2csc(NC(=O)CSCC(=O)O)n2)c2ccccc12,0,0,0,0,0,0,-,-
CC(NC(=O)CCc1nnc(-c2ccccc2)o1)c1ccccc1 (centres undefined),0,0,0,0,0,0,-,-
O=C(NCCNC(=O)c1ccccc1)c1ccccc1,0,0,0,0,0,0,-,-
SMILES,DAX1 inh-1,hgDAF-12 ag,Wee1 degr inh,hcDAF12 agonist,DAX1 inh-2,ssDAF-12 act,hgDAF12 conf,LXRb DAF12 ctr
CCc1ccc(NC(=O)N2CCC(c3ccccc3)C2)cc1 (centres undefined),0,18,0,0,3.7,0,14,0
CC1(c2nnnn2-c2ccc3c(c2)OCCO3)CCC(=O)N1Cc1ccc(F)cc1 (centres undefined),-,0,-,0,0,0,-,-
CCNS(=O)(=O)c1ccc(Br)c(C(=O)OC(C)C(=O)NCC2CCCCC2)c1 (centres undefined),0,0,-,0,0,0,-,-
Cc1ccc(-c2cc(NC(=O)c3ccccc3[N+](=O)[O-])n[nH]2)cc1,0,0,-,0,0,0,-,-
CC1(C(=O)OCC(=O)c2c[nH]c3ccccc23)CC1(Cl)Cl (centres undefined),0,14.2,0,0,0,1.6,15.2,0
CC(=O)COc1ccc2cc(-c3ccccc3)c(=O)oc2c1,0,17,-,6.2,0,0,17,0
CN1CC(=O)N2[C@H](c3ccc4c(c3)OCO4)c3[nH]c4ccccc4c3C[C@@H]2C1=O,0,49,0,0,0,0,0,0
COc1ccc(C(=O)CSc2cc(C)[nH]c(=O)n2)cc1,0,13.6,-,0,3.7,0,11.3,0
